Only some compounds are listed: those with a hit (about 1.3% of all), similar ones and a draw of the others.
LANA DNA inh – KSHV C-LANA DNA binding inhibition | MBP-C-LANA/FAM-LBS DNA binding, fluorescence polarization | 340,000 compounds, 0.078% hits | inhibition, % at 9 µM;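 active = highest replicate inhibition at or above 60% at 9 µM, even if other replicates fall short; inactive = all replicates below 60% inhibition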;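 also: 0% = neutral control wells and 100% = 4 µM acridine orange control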
MCL1 BIM primary – MCL1-BIM-BH3 interaction inhibition (human) | Q07820 | GST-MCL1 / FITC-Bim-BH3 fluorescence polarization | inhibition, % at 10.9 µM | 320,000 compounds, 0.68% hits;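 active = inhibition above the mean inhibition of all tested compounds plus 3 SD, set per campaign, cut at about 40% in these data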;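 also: 0% = DMSO wells and 100% = unlabeled Bim-BH3 peptide control; higher means more loss of mP so more displacement of Bim peptide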
GLD-1 TGE inh – GLD-1-TGE RNA interaction inhibition (C. elegans); inhibition, % at 5.96 µM; purified GLD-1 + fluorescein TGE RNA, fluorescence polarization; 320,000 compounds, 0.44% hits; Q17339;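 active = percent inhibition above a per-plate cutoff, the plate mean of test compounds plus 3 SD, cut at about 30% in these data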;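 also: 0% = DMSO wells with GLD-1 and probe and 100% = wells lacking GLD-1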
E coli Lon inh – inhibitors of E. coli Lon protease; purified E. coli Lon protease, fluorescence polarization; inhibition, % at 7.94 µM; AID 602123; P0A9M0; 360,000 compounds, 0.42% hits; in the data active = inhibition above about 13%, passing the limit was not always enough;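 also: 0% = enzyme with probe and DMSO and 100% = no enzyme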
BCLXL inh – blocks human Bcl-xL binding to Bim BH3 peptide; Q07817; GST-Bcl-xL / FITC-Bim BH3 peptide fluorescence polarization; inhibition, % at 10.9 µM; 320,000 compounds, 0.7% hits;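 active = inhibition above the mean of all tested compounds plus 3 SD, cutoff set per campaign, cut at about 30% in these data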;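 also: 0% = DMSO wells and 100% = unlabeled Bim-BH3 peptide competitor; inhibitors lower millipolarization by displacing the labeled peptide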
Keap1-Nrf2 PPI – Keap1-Nrf2 (human) interaction inhibition | Q14145 | Keap1 Kelch-Nrf2 peptide fluorescence polarization, 1536-well | inhibition, % at 9.4 µM | 340,000 compounds, 0.15% hits | AID 504523; in the data active = inhibition above about 12%;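 also: human Keap1 Kelch domain with fluorescein labeled Nrf2 9mer peptide probe; 0% = neutral control wells and 100% = peptide positive control; higher means more block of Keap1 binding to Nrf2 peptide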
Target sequence (Q14145 whole entry, looked up, the tested form may be a part): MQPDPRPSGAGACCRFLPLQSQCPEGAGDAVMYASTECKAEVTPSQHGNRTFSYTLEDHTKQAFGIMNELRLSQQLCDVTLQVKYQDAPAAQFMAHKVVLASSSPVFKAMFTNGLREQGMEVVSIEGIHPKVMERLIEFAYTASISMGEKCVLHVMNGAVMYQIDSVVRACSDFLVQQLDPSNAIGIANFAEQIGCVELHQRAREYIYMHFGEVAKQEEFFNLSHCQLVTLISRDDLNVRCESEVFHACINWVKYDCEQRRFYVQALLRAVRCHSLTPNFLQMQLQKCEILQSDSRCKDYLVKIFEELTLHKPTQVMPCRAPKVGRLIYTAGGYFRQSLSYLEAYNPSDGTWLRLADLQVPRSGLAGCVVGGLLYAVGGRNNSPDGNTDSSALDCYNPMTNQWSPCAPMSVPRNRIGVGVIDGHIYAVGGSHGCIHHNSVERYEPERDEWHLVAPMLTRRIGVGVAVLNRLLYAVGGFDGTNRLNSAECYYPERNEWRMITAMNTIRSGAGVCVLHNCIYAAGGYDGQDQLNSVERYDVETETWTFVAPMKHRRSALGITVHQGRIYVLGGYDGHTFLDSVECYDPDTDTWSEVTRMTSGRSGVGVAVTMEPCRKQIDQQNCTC
Active calls of the source: *; . = no result given.

SMILES | LANA DNA inh | MCL1 BIM primary | GLD-1 TGE inh | E coli Lon inh | BCLXL inh | Keap1-Nrf2 PPI
CCOCCCNC1=C(Cl)C(=O)c2ccccc2C1=O | 1 | 33 | -1 | -7 | 34* | 1
CCN(CCCCN1C(=O)c2ccccc2C1=O)c1ccc2c(c1)C(=O)N(C)C2=O | 1 | 49* | 6 | -1 | 38* | -6
COc1cccc(/C=C/C(=O)NCc2cn3cc(Cl)ccc3n2)c1 | 77* | 3 | 2 | 13 | 10 | 3
CC(=O)N1CCC(C(=O)Nc2ccc(S(=O)(=O)N3CCCC(C)C3)cc2)CC1 (stereo unspecified) | 1 | . | . | -4 | . | -4
Oc1c(Br)cc(/C=N/n2c(-c3ccccc3)n[nH]c2=S)c(Br)c1O | . | 108* | 8 | . | 60* | .
COc1ccc(-c2cc3c(=O)n(CC(=O)Nc4ccc(C(C)=O)cc4)ncn3n2)cc1 | 1 | -4 | 7 | 7 | 73* | -3
COC(=O)c1cc2c(-c3ccccc3)c(C)c3ccccn3c-2c1C(=O)OC | 7 | 43* | 63* | 1 | 47* | 2
COCCn1c(=S)[nH]c2ccc(N(C)C)cc2c1=O | 1 | 31 | 17 | 14 | 32* | -4
O=C1c2cccc3c([N+](=O)[O-])ccc(c23)C(=O)N1c1nccs1 | -1 | 28 | 25 | 13 | 31* | -1
CCCCN1C2=C(C(=O)CCC2)C(c2ccc(Cl)c(Cl)c2)C2=C1c1ccccc1C2=O (stereo unspecified) | 0 | 43* | 5 | 3 | 44* | 1
CCc1c(C)sc(NC(=O)OC)c1C(N)=O | -3 | 3 | 4 | -15 | -2 | 0
CC(C)(C)CNC(=O)C1(C)CCN1C(=O)Cc1ccc(-c2ccccc2)cc1 (stereo unspecified) | . | . | . | -17 | . | .
CCCCC(=O)N/N=C/c1ccc(-c2ccc([N+](=O)[O-])cc2)o1 | 2 | -18 | -1 | -1 | -21 | -3
Cc1ccc(-c2ccc(=O)n(CC(=O)NCCN3CCCCC3C)n2)cc1 (stereo unspecified) | 0 | 41* | 12 | 0 | 34* | -7
CCC(=O)NC(C)c1cc(Cl)c2ccccc2c1O (stereo unspecified) | -4 | -6 | 4 | -19 | 3 | -4
CCOC(=O)CN=C1CC(C)(C)CC2=C1Sc1ncnc(N(C)C)c1N2 | 11 | 29 | 14 | 6 | 38* | 0
COc1cccc(C(=O)C2CCCN(Cc3c(C)n(C)n(-c4ccccc4)c3=O)C2)c1 (stereo unspecified) | -1 | 4 | 2 | -5 | 0 | -6
O=C(O)c1cc(-c2ccco2)nc2cc3ccccc3cc12 | 22 | 39 | -1 | -16 | 35* | 0
Cc1nc2ccccc2n1/N=C/c1ccc([N+](=O)[O-])s1 | 12 | 7 | 8 | -16 | 32* | -4
CCOc1cccc(C2C(C(=O)c3ccco3)=C(O)C(=O)N2c2nnc(C)s2)c1 (stereo unspecified) | 3 | 34 | 50* | 16 | 43* | -3
CCOC(=O)C1(Cc2cccc(Cl)c2)CCCN(C(=O)c2cc(C)on2)C1 (stereo unspecified) | 1 | . | . | 4 | . | 0
COc1ccc(C2=CC3=CC(=O)C(C)(O)C(=O)C3=CO2)cc1 (stereo unspecified) | . | 27 | 11 | . | 16 | .
Cn1ncc(N)c1C(=O)Nc1cccc(C(F)(F)F)c1 | 0 | 7 | 4 | 9 | 41* | -6
C[n+]1cccc(C2C(C#N)=C(N)Oc3c2ccc2ccccc32)c1 (stereo unspecified) | 1 | 30 | 5 | 8 | 39* | -3
CN(C)CCNc1oc(COc2ccc(Cl)cc2Cl)nc1C#N | 1 | 42* | 26 | 13 | 34* | 5
SMILES | LANA DNA inh | MCL1 BIM primary | GLD-1 TGE inh | E coli Lon inh | BCLXL inh | Keap1-Nrf2 PPI
COc1cc(/C=C2/NC(=O)N(Cc3ccccc3F)C2=O)cc(OC)c1O | 1 | 14 | 66* | -10 | 10 | 0
COc1cc(NC(=O)NS(=O)(=O)c2ccc(C)cc2)cc(OC)c1 | 2 | 1 | -4 | 8 | 3 | -1
O=c1c2cc(O)c(O)cc2oc2cc(O)c(C3OC(CO)C(O)C(O)C3O)c(O)c12 (stereo unspecified) | 67* | 37 | 0 | 0 | 7 | -2
CN(C)c1ccc(C(=O)/C=C/c2ccc(Br)cc2)cc1 | 1 | 3 | -7 | 1 | 0 | -2
O=c1ccc2[n+]([O-])c3ccc(O)cc3oc-2c1 | 50 | . | . | -5 | . | 101*
CC1(OC(=O)C2CCCC2)C(=O)C=C2C=C(C3CC3)OC=C2C1=O (stereo unspecified) | . | 42* | 44* | . | 50* | .
CC(c1nccs1)N(C)c1nc2nonc2nc1NC1CC1 (stereo unspecified) | 4 | 37 | 28 | 10 | 33* | -2
O=C(c1ccco1)[C@@H]1[C@@H]2C(=O)N(c3ccc(Br)cc3)C(=O)[C@@H]2C2c3ccccc3C=CN21 (stereo partly specified) | 0 | . | . | -8 | . | -5
Cc1cc(C)c([C@@H]2C[C@H]3CN(C4CCCC4)C(=O)[C@]34CCCN24)c(-n2cccn2)c1 | 5 | 29 | 25 | 12 | 34* | -5
O=C(N/N=C\c1cc(Br)c(Br)o1)c1cncc(Br)c1 | 1 | 6 | 6 | -2 | 6 | 5
COc1ccccc1C1C(C(N)=O)=C(C)Nc2nc(-c3ccc(Cl)cc3)nn21 (stereo unspecified) | 0 | 7 | 2 | -1 | 3 | 5
O=C(O)CCC1c2cc3c4cc2OC2Oc5cc6c(cc51)C(CCC(=O)O)c1cc5c7cc1OC(O6)c1cc6cc(c1)Oc1cc(cc(C(=O)O)c1)Oc1cc8cc(c1)C(Oc1cc(c(cc1C5CCC(=O)O)C3CCC(=O)O)OC(O4)c1cc(cc(c1)Oc1cc(cc(C(=O)O)c1)O8)Oc1cc(cc(C(=O)O)c1)Oc1cc(cc2c1)Oc1cc(cc(C(=O)O)c1)O6)O7 (stereo unspecified) | . | 42* | 97* | . | 12 | .
CCc1nc2ccc(C(=O)NCC3CCCCC3)cn2c1N(CCC(C)C)CCN(C)C | . | . | . | 19 | . | .
Cc1ccc(C(=O)/C=C/Nc2cccc(O)c2)cc1 | 2 | 40* | 13 | 0 | 40* | -3
CCC(O)c1cnc(OCc2ccccc2)nc1OCc1ccccc1 (stereo unspecified) | . | . | . | -3 | . | .
COc1ccc2c(/C=C/c3cc[n+](C)cc3)c[nH]c2c1 | -17 | -38 | -92 | -92 | -16 | -13
CCn1c(SCC(=O)N/N=C/C=C/c2ccco2)nnc1-c1ccccc1 | -4 | 16 | 5 | 3 | 13 | -3
Cn1ccc(C(=O)Nc2cccnc2Cl)n1 | 0 | . | . | -1 | . | -3
CCOC(=O)c1cc2c(=O)n3ccccc3nc2n(Cc2ccco2)c1=NC(=O)c1cccc(OC)c1 | -1 | 17 | -5 | -39 | 24 | -4
CN1C(=O)NC(c2cccc(F)c2)C2=C1CC(C)(C)CC2=O (stereo unspecified) | -1 | 4 | -7 | 2 | 36* | 1

Bioassay records (PubChem BioAssay)
